Luc counter: Kinase-Glo luciferase inhibition (counter-screen); AID 1379; Potency, µM (series often up to 38.3 µM), most hits filed as inhibitors; 200,000 tested, 0.28% active; Q27757; Kinase-Glo luciferase, ATP luminescence, 8 min; note: nearly all actives have a fitted effect of over 60% in size
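Recombinant Kinase-Glo luciferase, 10 uM ATP (linear range), luciferin; imidazole pH 7.2 / KCl / MgCl2 / Tween / BSA buffer; 8 min RT; luminescence.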
SMN2 splice up: enhancers of SMN2 splice variant expression | Potency, µM (doses to about 46.1 µM), hits mostly activators | 210,000 tested, 2.8% active | HEK293 SMN2-luciferase splicing reporter, luminescence, 30-36 h; note: nearly all actives have a fitted effect of over 55% in size
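HEK293 cells carry an SMN2 […]–luciferase reporter in which exon 7 inclusion puts luciferase in frame. Cells were plated 10-12 h before compound addition, then incubated 30-36 h at 37C. ONE-Glo luminescence was read; sodium butyrate at 4.5 mM final served as control.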
FLuc modulator: firefly luciferase modulation, counter-screen for miR-21 project; purified FLuc, Km substrates, luminescence inhibition; Potency, µM (series often up to 57.5 µM), actives largely listed as inhibitors; 360,000 tested, 6.9% active; note: nearly all actives have a fitted effect of over 55% in size
Target sequence (P08659 whole entry, looked up): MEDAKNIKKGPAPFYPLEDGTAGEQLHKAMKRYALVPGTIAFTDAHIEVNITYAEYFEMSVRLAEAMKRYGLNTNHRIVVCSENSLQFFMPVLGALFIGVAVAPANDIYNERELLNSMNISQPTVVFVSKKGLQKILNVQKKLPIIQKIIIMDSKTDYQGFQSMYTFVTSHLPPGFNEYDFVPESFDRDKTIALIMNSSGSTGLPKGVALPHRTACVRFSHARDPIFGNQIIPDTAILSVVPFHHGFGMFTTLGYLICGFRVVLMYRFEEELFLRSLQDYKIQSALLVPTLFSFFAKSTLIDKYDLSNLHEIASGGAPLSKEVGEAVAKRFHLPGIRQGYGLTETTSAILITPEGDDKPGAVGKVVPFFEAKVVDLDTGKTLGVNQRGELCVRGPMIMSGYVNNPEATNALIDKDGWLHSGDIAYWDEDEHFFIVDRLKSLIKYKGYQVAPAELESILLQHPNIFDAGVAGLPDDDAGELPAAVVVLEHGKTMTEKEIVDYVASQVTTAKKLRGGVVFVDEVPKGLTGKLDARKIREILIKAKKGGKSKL
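Purified P. pyralis luciferase (10nM final) with 10uM D-luciferin and 10uM ATP (Km levels) in 50mM Tris acetate pH 7.5, 10mM Mg acetate, 0.01% Tween-20, 0.05% BSA; qHTS 6-point titration, ~60 µM downward; luminescence read.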
Rab9 prom act: activates the Rab9 promoter | Huh7 Rab9 promoter-luciferase reporter, luminescence, 24 h | Potency, µM (highest dose often 9.22 µM), most hits filed as activators | 320,000 tested, 2.8% active; note: nearly all actives have a fitted effect of over 60% in size
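Promoter activation is measured as luciferase luminescence in Huh7 cells stably transfected with a Rab9 promoter–luciferase construct, following 24 h compound exposure at 37 °C and 10 min reagent incubation at ambient temperature.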
NPC1 prom act: activates the NPC1 promoter; Huh7 NPC1 promoter luciferase reporter, 24 h; Potency, µM (series often up to 9.22 µM), most hits filed as activators; 320,000 tested, 2.4% active; note: nearly all actives have a fitted effect of over 60% in size
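Quantitative HTS used a cell-based reporter: Huh7 cells stably bearing the NPC1 promoter upstream of luciferase were treated with compounds for 24 h, and promoter activation was read as luminescence.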
Hits are given with their value; - = inactive; ? = inconclusive; . = no result shown; [ ] = remark or other dose. In the library only some 7.3% were active in any assay of this set; here they are far more common. Calls come from the whole dose curve; as a rule, active = well fitted curve in the direction sought with a large enough effect; inconclusive = small, poorly fitted or top-dose-only effect, or another doubt; inactive = no such curve, though single readings can be large; an effect the other way counts as inactive or inconclusive.

SMILES	Luc counter	SMN2 splice up	FLuc modulator	Rab9 prom act	NPC1 prom act
Cc1nn2c(=O)cc(COc3ccc(/C=C(\C#N)C(=O)Nc4ccccc4)cc3Cl)nc2s1	.	-	-	.	.
O=C1C(Cl)=C(NS(=O)(=O)c2ccc([N+](=O)[O-])cc2)C(=O)c2ccccc21	.	.	27µM	-	-
COC(=O)C1=CN(c2ccc(OC)cc2)C=C(C(=O)OC)C1c1ccc(C)c([N+](=O)[O-])c1	-	-	-	-	-
Cc1ccc2c(CC(=O)N3CCc4ccccc43)coc2c1	-	14µM	4.3µM	4µM	3.5µM
CNc1ncc(C(=O)c2ccc(Br)cc2)s1	-	16µM	12µM	2µM	2.8µM
Fc1ccc(Nc2nc3ccccc3c3nncn23)c(Cl)c1	.	-	-	.	.
CCC1Oc2ccc(C)cc2N(CC(=O)NCCc2ccccc2)C1=O (centres undefined)	.	.	-	.	.
O=C(CN1C(=O)S/C(=C/c2ccc(N3CCOCC3)cc2)C1=O)N1CCOCC1	-	?	3µM	-	-
COC(=O)C1(C)C=C(Nc2ccc(OC)cc2)C(=O)N1c1ccc(OC)cc1 (centres undefined)	-	-	.	.	.
O=C(Nc1ccc2ccccc2c1)c1ccccc1O	.	.	0.3µM	3.5µM	4µM
Cc1ccc(NC(=O)CSc2nc3ccccc3c3nc(CCc4c(C)n[nH]c4C)nn23)c(C)c1	.	.	-	.	.
CN(C)S(=O)(=O)c1ccc(Cl)c(NC(=O)COC(=O)/C=C/c2cnc3ccccc3n2)c1	.	.	11µM	-	-
CC(=O)OCOC(=O)CN(CC(=O)OCOC(C)=O)c1ccccc1OCCOc1ccccc1N(CC(=O)OCOC(C)=O)CC(=O)OCOC(C)=O	.	-	.	.	.
Clc1ccccc1Cc1cn2cc(-c3ccccc3)nc2s1	.	2.5µM	0.17µM	.	.
Cc1ccnc(NS(=O)(=O)c2ccc(NC(=O)CSc3nc(-c4ccccc4)cc(=O)[nH]3)cc2)n1	-	-	13.5µM	-	-
O=C(Nc1cccc(-c2cnc3ccccc3n2)c1)c1ccncc1	-	-	?	-	-
Cc1cccc(N/C=C/C(=O)c2ccc(Cl)cc2)c1	.	.	0.675µM	0.355µM	0.562µM
CCOc1ccc(CCNC(=O)c2ccc3c(c2)c(C)c(C)n3Cc2ccccc2)cc1OCC	.	.	-	.	.
CCOC(=O)C(=CNc1ccc(C(F)(F)F)cc1Cl)C(=O)OCC	.	.	13µM	-	-
Cc1cccc(S(=O)(=O)Nc2ccc(-c3nc4ccc(C)cc4s3)cc2)c1	-	11.2µM	3.01µM	2.82µM	2.82µM
C=CCNc1nc(-c2sc(NC(C)=O)nc2C)cs1	-	-	?	-	-
COc1ccc(C(=O)Nc2nnc(-c3ccc(F)cc3)s2)c(OC)c1	.	.	?	-	-
Cc1cc2c(C)nc(-c3ccccc3)nc2o1	-	28µM	19µM	?	?
Cc1ccn2c(=O)cc(CSc3nnc(C)s3)nc2c1	.	.	-	.	.
CCC(Sc1nc2ccccc2c2nc(-c3ccccc3)nn12)C(=O)Nc1cccc(OC)c1 (centres undefined)	.	.	-	.	.
SMILES	Luc counter	SMN2 splice up	FLuc modulator	Rab9 prom act	NPC1 prom act
Cc1ccc(C(=O)Nc2cccc(C(=O)N3CCOCC3)c2)cc1	-	?	9.53µM	2µM	3.98µM
C/C(=N\NC(=O)c1ccc2c(c1)OCO2)c1ccc2c(c1)OCO2	-	15.8µM	13.5µM	3.55µM	?
Cc1cccc(-c2nc3c4ccccc4n(Cc4cccc(Cl)c4)c(=O)n3n2)c1	.	.	-	.	.
Cc1cccc(-n2nnc(C(=O)NCc3ccc4c(c3)OCO4)c2N)c1	-	-	-	-	-
O=C(NCc1ccco1)c1ccc2c(c1)N(Cc1ccccc1F)C(=O)c1ccccc1S2=O (centres undefined)	.	-	-	.	.
COc1ccc(-c2cc(-c3ccccc3)no2)cc1	.	.	0.38µM	0.4µM	0.5µM
CCCC(=O)Nc1ccc(-c2cn3cccnc3n2)cc1	.	.	17µM	?	-
CCCCC[C@H](O)/C=C/[C@@H]1[C@@H](C/C=C\CCCC(=O)O)[C@H](O)C[C@H]1O	-	-	.	.	.
CC(C)(C)c1ccc(C(=O)NC(=S)Nc2nc3c(s2)CCCC3)cc1	-	-	5.4µM	?	-
C=CCc1ccccc1OCC(O)CN1C(=O)c2ccccc2C1=O (centres undefined)	.	.	-	-	-
O=C(NCc1cccn1Cc1ccccc1)Nc1ccc(Br)cc1F	.	.	-	.	.
Cc1nn(CC(=O)NCc2ccccc2Cl)c(=O)c2cccn12	.	.	-	.	.
Cc1cc(C)nc(NC(=O)c2ccc(Br)s2)n1	.	.	-	-	-
COc1cccc(NC(=O)c2ccn(C)n2)c1	?	14.1µM	?	2.82µM	?
CCOC(=O)Cn1c(=O)c(-c2cc(Br)ccc2N)nc2ccccc21	.	.	-	-	-
CC(OC(=O)c1ccccc1C(=O)N(C)c1ccccc1)C(=O)Nc1ccc(C(N)=O)cc1 (centres undefined)	.	.	-	-	-
CCN(CC)S(=O)(=O)c1nnc(NC(=O)c2ccc(C(C)C)cc2)s1	.	.	9.5µM	.	.
CCCCc1c(C)nc2c(OC)cccc2c1SCC(=O)O	.	.	-	-	-
COc1ccc(-c2cc(C(=O)NNC(=O)c3csc(N4CCOCC4)n3)c3ccccc3n2)cc1OC	.	.	9.5µM	-	-
CCOc1ccc2nc(N3CCOCC3)nc(C)c2c1	-	2.8µM	11µM	?	4µM
O=c1/c(=C\c2ccc3c(c2)OCO3)sc2n1CCCN=2	-	?	4.3µM	3.5µM	0.89µM
COc1ccccc1CNC(=O)CSc1nc(=O)[nH]c2c1CCC2	.	.	-	.	.
COc1ccc(Nc2nc(C)c3ccccc3n2)cc1	-	35µM	-[2.3 µM]	2.5µM	?
COc1ccc(-c2csc(NC(=O)c3ccccc3F)c2C(=O)O)cc1	.	.	24µM	-	?
COc1ccc(NC(=O)C(NC(=O)/C=C\c2ccc3c(c2)OCO3)c2ccc(C)cc2)cc1 (centres undefined)	.	-	-	.	.
SMILES	Luc counter	SMN2 splice up	FLuc modulator	Rab9 prom act	NPC1 prom act
COc1ccc(C)cc1NC(=O)CSc1nc(=O)n(Cc2ccco2)c2c1CCC2	.	.	-	.	.
Cc1cc(C)cc(Oc2ccc(N)cc2)c1	-	13µM	-	-	-
CCNC(=S)Nc1ccc(OCC)cc1	-	-	-	-	-
O=C(Nc1nc2ccccc2[nH]1)c1cccs1	?	3.5µM	4.8µM	1.3µM	1.3µM
N#C[C@H](C(=O)O)C(c1c(Cl)cccc1Cl)[C@H](C#N)C(=O)O	-[7.66 µM]	-[9.22 µM]	.	.	.
CCCCCCc1cc2cc(C(N)=O)c(=N)oc2cc1O	-	-	17µM	-	-
O=C(COc1ccc(Br)cc1Br)NC(=O)NC1CCCC1	-	14µM	9.5µM	3.5µM	3.5µM
COc1ccc(-c2cc(C(F)(F)F)nc(-n3nc(C(F)(F)F)cc3C)n2)cc1	.	-	-	.	.
Cc1cccc(-n2ncc3c(NCCCO)ncnc32)c1	-	11µM	6.7µM	1.1µM	2.5µM
COc1ccc(-n2nc3cc(C)c(NC(C)=O)cc3n2)cc1	-	1.58µM	0.601µM	0.316µM	0.316µM
CCN1CCN(Cc2ccc(OC)c(OCc3ccccc3)c2)CC1	-	-	-	.	.
CCOC(=O)c1ccc(NC(=O)c2ccc3c(c2)CCN3S(=O)(=O)c2ccc(Cl)cc2)cc1	.	-	-	.	.

Bioassay records from PubChem BioAssay.
